The source of these data is PubChem BioAssay.

Assay [1] can be described thus: E. coli DRC41 culture turbidity changes, primary screen, E. coli filamentation inducer project, strain DRC41, OD650, 48 h (AID 1152).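 Further: E. coli MC1000 strain DRC41 lacking acrAB efflux pump and sulA.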 Conditions: E. coli DRC41 (acrAB sulA), higher = more signal, called active from +8 up or from −8 down.
The nature of assay [2]: small-molecule binders of probe aLefty1, primary screen, biochemical, small-molecule microarray, 635/667 nm fluorescence (AID 1153).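 Further: score merges spot fluorescence with signal-to-noise ratio from the scanned slide images.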 To be noted: higher = more signal.
The nature of assay [3]: PSAC antagonists in infected red cells, primary screen, cell-based, P. falciparum Indochina, OD700, 1 h (AID 1154). To be noted: P. falciparum Indochina infected RBC osmotic lysis, higher = more signal, called active from +8 up or from −8 down.
Assay [4] in a line: PSAC antagonists in infected red cells, primary screen, cell-based, P. falciparum Indochina, OD700, 2 h (AID 1155).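 Further: lysis reports solute entry through the parasite surface anion channel PSAC; channel blockers reduce lysis of infected cells.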 To be noted: P. falciparum Indochina infected erythrocytes, osmotic lysis OD700; higher = more signal, called active from +8 up or from −8 down.
Assay [5] can be described thus: osmotic lysis modulators in infected erythrocytes, primary screen, PSAC antagonist project, cell-based, P. falciparum Indochina, OD700, 3 h (AID 1156). To be noted: higher = more signal, called active from +8 up or from −8 down.
Assay [6] can be described thus: PSAC antagonists in infected red cells, primary screen, cell-based, P. falciparum Indochina, OD700, 18 h (AID 1157). Conditions: P. falciparum Indochina infected erythrocytes, osmotic lysis OD700, 18 h; higher = more signal, called active from +8 up or from −8 down.
Assay [7] is described as follows: modulators of S6 phosphorylation in cells, primary screen, cell-based, A549, cytoblot, luminescence, serum-stimulated (AID 1158).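 Further: serum-stimulated A549 lung adenocarcinoma cells; signal is phosphorylated S6 detected by cytoblot immunostaining with HRP secondary.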 Conditions: A549 phospho-S6 cytoblot, 5 h, higher = more signal.
Assay [8] deals with NADPH oxidase 2 (Homo sapiens) (UniProt P04839). The experiment in a line: NOX2-dependent H2O2 signal modulators, primary screen, NOX inhibitor project, cell-based, HEK293-NOX2, PMA-stimulated, Amplex Red fluorescence (AID 1159). Further: test concentration not given here. To be noted: 45 min, higher = more signal, called active from +8 up or from −8 down.
Assay [9] deals with NADPH oxidase 4 (Homo sapiens) (UniProt Q9NPH5). The experiment in a line: NOX4-dependent H2O2 signal modulators, primary screen, NOX inhibitor project, cell-based, HEK293-NOX4, tetracycline-induced, Amplex Red fluorescence (AID 1160). To be noted: 45 min, higher = more signal, called active from +8 up or from −8 down.
Assay [10] addresses NADPH oxidase 5 (Homo sapiens) (UniProt Q96PH1). The experiment in a line: NOX5-dependent H2O2 signal modulators, primary screen, NOX inhibitor project, cell-based, HEK293-NOX5, Amplex Red fluorescence (AID 1161). Conditions: HEK293-NOX5, ionomycin, 45 min, higher = more signal.
Assay [11] in a line: A549 cell viability effects, profiling panel, calcein-AM fluorescence, 48 h, basal (AID 1162). Further: test concentration not given here. To be noted: higher = more signal.
Assay [12] is described as follows: adipocyte viability effects, profiling panel, cell-based, 3T3-L1 adipocytes, calcein-AM fluorescence, 48 h, basal (AID 1163). Further: test concentration not given here. To be noted: 3T3-L1 adipocytes viability, higher = more signal.
Assay [13] in a line: HepG2 cell viability effects, profiling panel, calcein-AM fluorescence, 48 h, basal (AID 1164). Further: test concentration not given here. Conditions: higher = more signal.
Assay [14] can be described thus: MM1S cell viability effects, profiling panel, calcein-AM fluorescence, 48 h, basal (AID 1165).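 Further: viability of MM1S multiple myeloma cells under basal unstimulated conditions; test concentration not given here.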 Conditions: higher = more signal.
Assay [15] is described as follows: basal RPMI8226 viability, no added stimulus, profiling panel, cell-based, calcein-AM fluorescence, 48 h, PK04 Diversity Set (AID 1166).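 Further: cells grown under basal conditions without added stimulus; test concentration not given here.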 To be noted: RPMI8226 myeloma viability, higher = more signal.
Assay [16] can be described thus: basal HepG2 mitochondrial membrane potential changes, profiling panel, cell-based, JC-1 fluorescence, 24 h, 100 nL compound (AID 1167). Further: test concentration not given here. To be noted: higher = more signal.
The nature of assay [17]: basal 3T3-L1 adipocyte mitochondrial potential changes, profiling panel, cell-based, JC-1 fluorescence, 3T3-L1 adipocytes, 24 h, 100 nL compound (AID 1168). Further: test concentration not given here. To be noted: JC-1 mitochondrial fluorescence, higher = more signal, called active from +8 up or from −8 down.
The nature of assay [18]: basal RPMI8226 mitochondrial membrane potential changes, profiling panel, cell-based, JC-1 fluorescence, 24 h, 100 nL compound (AID 1169). Further: test concentration not given here. To be noted: RPMI8226 myeloma, JC-1 mitochondrial potential fluorescence, higher = more signal.
A short description of assay [19]: basal MM1S mitochondrial membrane potential changes, profiling panel, cell-based, JC-1 fluorescence, 24 h, 100 nL compound (AID 1170). Further: test concentration not given here. To be noted: higher = more signal.
Assay [20] in a line: A549 lung cancer cell viability effects, profiling panel, resazurin fluorescence, 24 h, PK04 Diversity Set (AID 1171). Further: test concentration not given here. To be noted: higher = more signal, called active from +8 up or from −8 down. For orientation: Alamar Blue is a resazurin reagent that responds to reducing activity.

The source made the active and inactive calls.

Sequence of NADPH oxidase 2 (Homo sapiens) (P04839 whole entry, looked up): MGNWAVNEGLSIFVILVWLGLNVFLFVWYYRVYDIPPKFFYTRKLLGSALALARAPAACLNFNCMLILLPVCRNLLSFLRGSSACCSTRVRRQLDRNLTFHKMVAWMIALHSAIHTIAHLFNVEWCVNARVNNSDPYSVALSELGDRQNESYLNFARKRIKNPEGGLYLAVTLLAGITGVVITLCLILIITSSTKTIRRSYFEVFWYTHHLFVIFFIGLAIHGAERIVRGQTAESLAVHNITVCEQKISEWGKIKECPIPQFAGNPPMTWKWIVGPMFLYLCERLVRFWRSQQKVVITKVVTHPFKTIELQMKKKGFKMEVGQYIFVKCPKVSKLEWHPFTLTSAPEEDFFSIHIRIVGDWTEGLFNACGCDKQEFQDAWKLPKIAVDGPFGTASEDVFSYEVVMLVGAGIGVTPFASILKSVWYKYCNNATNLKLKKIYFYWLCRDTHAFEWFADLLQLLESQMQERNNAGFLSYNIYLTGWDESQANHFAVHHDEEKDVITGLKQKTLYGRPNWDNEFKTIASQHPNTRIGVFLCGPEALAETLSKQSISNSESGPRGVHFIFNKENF
Sequence of NADPH oxidase 4 (Homo sapiens) (Q9NPH5 whole entry, looked up): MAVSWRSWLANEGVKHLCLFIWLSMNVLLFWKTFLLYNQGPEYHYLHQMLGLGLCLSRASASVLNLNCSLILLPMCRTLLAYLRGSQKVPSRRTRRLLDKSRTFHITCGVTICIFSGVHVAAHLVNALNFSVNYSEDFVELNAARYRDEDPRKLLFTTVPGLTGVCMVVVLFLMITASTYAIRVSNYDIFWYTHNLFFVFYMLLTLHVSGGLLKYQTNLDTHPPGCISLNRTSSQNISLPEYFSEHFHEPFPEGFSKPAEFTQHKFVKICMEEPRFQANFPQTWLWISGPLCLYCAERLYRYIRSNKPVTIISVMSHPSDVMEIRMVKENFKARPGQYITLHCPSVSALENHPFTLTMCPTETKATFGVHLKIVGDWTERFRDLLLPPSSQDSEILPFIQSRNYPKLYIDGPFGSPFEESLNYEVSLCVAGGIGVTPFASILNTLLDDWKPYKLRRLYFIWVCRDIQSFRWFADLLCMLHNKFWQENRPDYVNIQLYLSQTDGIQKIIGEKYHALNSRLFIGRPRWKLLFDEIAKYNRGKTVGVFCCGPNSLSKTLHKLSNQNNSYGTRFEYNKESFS
Sequence of NADPH oxidase 5 (Homo sapiens) (Q96PH1 whole entry, looked up): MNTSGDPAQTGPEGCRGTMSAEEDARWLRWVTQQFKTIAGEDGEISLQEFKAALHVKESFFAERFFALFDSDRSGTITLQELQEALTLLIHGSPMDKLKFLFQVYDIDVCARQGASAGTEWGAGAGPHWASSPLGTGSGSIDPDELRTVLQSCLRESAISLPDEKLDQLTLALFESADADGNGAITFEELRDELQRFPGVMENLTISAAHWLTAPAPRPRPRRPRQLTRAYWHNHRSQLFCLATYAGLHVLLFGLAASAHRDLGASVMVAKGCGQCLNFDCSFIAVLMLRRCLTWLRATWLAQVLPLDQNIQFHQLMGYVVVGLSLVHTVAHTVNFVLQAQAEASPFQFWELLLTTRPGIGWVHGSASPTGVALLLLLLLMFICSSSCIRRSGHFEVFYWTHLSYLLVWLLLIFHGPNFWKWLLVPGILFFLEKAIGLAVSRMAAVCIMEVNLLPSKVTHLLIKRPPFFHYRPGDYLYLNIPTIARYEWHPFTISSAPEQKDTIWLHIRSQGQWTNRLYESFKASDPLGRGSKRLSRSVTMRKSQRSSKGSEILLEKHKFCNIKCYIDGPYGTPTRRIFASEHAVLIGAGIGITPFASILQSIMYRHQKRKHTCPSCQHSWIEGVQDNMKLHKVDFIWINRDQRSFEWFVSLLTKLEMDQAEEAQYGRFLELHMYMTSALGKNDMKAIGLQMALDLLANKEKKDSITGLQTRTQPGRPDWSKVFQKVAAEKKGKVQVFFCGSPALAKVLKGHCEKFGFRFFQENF

As for `CCN1C(=O)[C@H]2[C@H]3[C@H](O)[C@H](O)CC(=NOCC(C)C)[C@@H]3CC[C@H]2C1=O`, the z-score was -1.87 (inactive) in assay [1]; 0.344 (inactive) in [3]; 0.365 (inactive) in assay [4]; 0.456 (inactive) in [5]; 0.379 (inactive) in [6]; -0.126 in [7]. The z-score in assay [8] is 0.603 (inactive); in assay [9], 0.324 (inactive); in [10], -0.654; in assay [11] it was -0.556; in assay [12] it was -0.0239; in [13], -0.308. The z-score in [14] is -0.181; in assay [15], 0.922; in assay [16], -0.501; in assay [17], -0.769 (inactive); in [18] it was 0.788; in assay [19], 0.0483. In addition, the z-score in assay [20] is -0.0226 (inactive). Moreover, in assay [2], the composite z-score is -0.245.
Regarding `CC(C)(C)N1C(=O)[C@H]2[C@H]3[C@H](O)[C@H](O)CC(=NO[C@@H]4O[C@H](CO)[C@@H](O)[C@H](O)[C@H]4O)[C@H]3CC[C@H]2C1=O`, the z-score in [1] is -1.73 (inactive); in [3], 5.45 (inactive); in assay [4] it was 1.46 (inactive); in assay [5], 1.01 (inactive); in assay [6], 1.24 (inactive); in assay [7], -0.527. Moreover, the z-score in [8] was 0.192 (inactive); in [9] it was -0.912 (inactive); in [10], -3.69; in assay [11], -2.09; in [12], 1.08; in [13], -2.16. Also, the z-score in assay [14] is -2.93; in [15], -3.96; in [16] it was -1.68; in [17], -1.81 (inactive); in assay [18], -0.344; in assay [19], -0.447. In assay [20], the z-score was -0.817 (inactive). Besides, in assay [2], the composite z-score was -0.193.
For `CC(=O)OC[C@H]1O[C@H](C#Cc2ccccc2)C=C[C@@H]1OC(C)=O`, the z-score in assay [1] was 0.714 (inactive); in assay [3], 1.12 (inactive); in [4], -0.08 (inactive); in assay [5], -0.0923 (inactive); in assay [6], -0.219 (inactive); in assay [7] it was -0.283. The z-score is 1.61 (inactive) in assay [8]; 0.415 (inactive) in [9]; 1.54 in [10]; -0.188 in assay [11]; 0.0552 in assay [12]; -0.136 in assay [13]. Also, the z-score in assay [14] is -3.51; in [15], -3.71; in [16] it was -1.65; in [17], 0.458 (inactive); in assay [18] it was -1.04; in assay [19], -2.48. In assay [20], the z-score was -0.713 (inactive). For the same compound, the composite z-score in assay [2] is -0.234.
`CC(C)(C)N1C(=O)[C@H]2[C@H]3[C@H](O)[C@H](O)CC(=O)[C@@H]3CC[C@H]2C1=O`: the z-score in [1] is -0.767 (inactive); in [3], 0.126 (inactive); in assay [4], 0.0976 (inactive); in [5], -1.24 (inactive); in assay [6], -0.0131 (inactive); in assay [7], 0.413. Besides, the z-score is -3.23 (inactive) in assay [8]; 0.0825 (inactive) in [9]; 0.309 in assay [10]; -0.743 in [11]; 0.436 in assay [12]; 0.178 in assay [13]. Besides, the z-score in [14] was -0.102; in [15], -0.052; in [16] it was -0.323; in assay [17] it was -0.715 (inactive); in assay [18] it was 0.967; in [19] it was 0.419. In assay [20], the z-score is 0.756 (inactive). Moreover, the composite z-score in [2] is -0.147.
Turning to `COC(=O)CC=C[C@@H](C)[C@@H](C=NOC[C@@H](O)[C@H]1O[C@@H]2OC(C)(C)O[C@@H]2[C@H]1O)NS(=O)(=O)c1ccc(C)cc1`, the z-score in assay [1] was 0.463 (inactive); in assay [3], -0.0598 (inactive); in [4] it was 0.0216 (inactive); in assay [5], -0.268 (inactive); in assay [6] it was 0.0967 (inactive); in [7], -0.979. Moreover, the z-score was 0.214 (inactive) in assay [8]; 0.171 (inactive) in assay [9]; 0.829 in [10]; -0.234 in [11]; 0.531 in [12]; 0.104 in assay [13]. The z-score is -1.57 in assay [14]; -0.34 in [15]; 0.153 in assay [16]; 0.158 (inactive) in assay [17]; -0.15 in assay [18]; -0.488 in [19]. Besides, the z-score in assay [20] is -0.854 (inactive). Further, the composite z-score in assay [2] worked out at 0.165.
As for `COc1cccc([C@H]2Oc3ccc(OC)cc3C(=NOC[C@@H](C)[C@H](OCc3ccccc3)C(C)C)[C@@H]2O)c1`, the z-score in [1] is -1.25 (inactive); in [3], 2.57 (inactive); in assay [4] it was 0.947 (inactive); in [5], 0.0083 (inactive); in [6], 0.612 (inactive); in assay [7], -0.891. Also, the z-score in assay [8] was -0.364 (inactive); in assay [9] it was -2.1 (inactive); in [10], -1.97; in [11], -0.956; in assay [12] it was 0.488; in assay [13], -0.744. The z-score was -0.596 in [14]; -2.12 in assay [15]; -3.51 in assay [16]; -0.65 (inactive) in assay [17]; -0.188 in assay [18]; 0.748 in assay [19]. Further, the z-score in [20] is 0.385 (inactive). For the same compound, the composite z-score in assay [2] is -0.0428.
`CCc1cc2c(nc1CC)CCN(CCC(C)=NO[C@H](C)c1cn([C@@H]3COC[C@H]3O)nn1)C2`: the z-score is 0.211 (inactive) in assay [1]; 1.34 (inactive) in [3]; 0.72 (inactive) in [4]; 0.322 (inactive) in assay [5]; 0.367 (inactive) in [6]; -0.656 in [7]. The z-score is -0.539 (inactive) in assay [8]; -0.138 (inactive) in assay [9]; 0.779 in assay [10]; 0.821 in [11]; -0.744 in assay [12]; 1.75 in [13]. In addition, the z-score in assay [14] is 0.546; in [15], -0.329; in [16] it was 0.338; in assay [17] it was 0.367 (inactive); in [18], -0.121; in assay [19] it was -0.676. The z-score in assay [20] was -0.574 (inactive). Moreover, in assay [2], the composite z-score is 0.199.
In the case of `COC(=O)CC=C[C@@H](C)[C@H](OCc1cccc(-c2ccccc2)c1)C1CCCCC1`, the z-score is -0.249 (inactive) in [1]; 1.56 (inactive) in [3]; 1.02 (inactive) in assay [4]; 0.0674 (inactive) in [5]; 0.367 (inactive) in [6]; -0.484 in assay [7]. In addition, the z-score is -0.491 (inactive) in assay [8]; 0.228 (inactive) in assay [9]; -0.471 in assay [10]; 0.687 in assay [11]; -0.328 in assay [12]; -0.0634 in assay [13]. For the same compound, the z-score is -1.92 in assay [14]; -0.771 in assay [15]; -0.579 in assay [16]; 0.57 (inactive) in assay [17]; -0.165 in assay [18]; -0.172 in assay [19]. The z-score in assay [20] is 0.2 (inactive). Further, the composite z-score in assay [2] is -0.289.
As for `C#CCCCON=C1C[C@@H](O)[C@@H](O)[C@@H]2[C@@H]3C(=O)N(c4ccc(F)cc4F)C(=O)[C@@H]3CC[C@@H]12`, the z-score in assay [1] is 0.177 (inactive); in assay [3], 1.22 (inactive); in assay [4] it was 0.719 (inactive); in assay [5], 0.642 (inactive); in assay [6], 0.0591 (inactive); in [7], -0.404. For the same compound, the z-score in assay [8] was 2.01 (inactive); in assay [9] it was 0.813 (inactive); in assay [10] it was 0.0107; in [11], -0.194; in [12], -0.566; in assay [13], -1.07. For the same compound, the z-score in assay [14] was 0.344; in assay [15], -0.865; in assay [16], 0.843; in assay [17], -1.15 (inactive); in [18], 0.0995; in [19] it was -0.413. For the same compound, the z-score in assay [20] was 0.193 (inactive). Also, the composite z-score in assay [2] was -0.147.
